Among all 420,000 compounds or so, about 50,000 (12%) were called active. Not shown: some 26% with an inconclusive outcome. For the sample, actives were picked, then their nearest neighbours and some compounds at random. Unmarked numbers belong to inactive results. Calls come from the whole dose curve; as a rule, active = well fitted inhibition curve with a large enough effect; inconclusive = small, poorly fitted or top-dose-only effect; inactive = flat fitted curve, though single readings scatter.
Experiment: qHTS for Inhibitors of human tyrosyl-DNA phosphodiesterase 1 (TDP1): qHTS in cells in presence of CPT; note: nearly all actives have a fitted effect of over 55% in size
Settings: chicken DT40 Tdp1-/-;hTDP1 cells + 20 nM CPT, ATP luminescence, 48 h; series mostly up to 46.2 µM; activity change, negative = growth inhibition: at the top concentration
Outline: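 Chicken DT40 Tdp1-/- cells complemented with human TDP1, 400 cells/well, exposed to compounds plus 20 nM camptothecin for at least 48 h at 37 C; viability read as ATP content by CellTiter-Glo luminescence.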
% is set by controls: 0 for no effect and ±100 for the full control effect; potency is the fitted concentration of half-maximal effect.

| SMILES | activity change, negative = growth inhibition | Potency |
| --- | --- | --- |
| CCCOc1ccccc1-c1nc(SCCC(=O)O)n[nH]1 | -8.61% |  |
| C=C1C(=O)[C@]23C[C@H]1CCC2[C@@]1(C)C(C[C@@H]3O)[C@](C)(C(=O)O)CC[C@@H]1O (stereo partly specified) |  | 1.84 µM (active) |
| COc1ccc(CC2c3cc(OC)c(OC)cc3CC[N+]2(C)CCC(=O)OCCCCCOC(=O)CC[N+]2(C)CCc3cc(OC)c(OC)cc3C2Cc2ccc(OC)c(OC)c2)cc1OC (stereo unspecified) |  | 16.4 µM (active) |
| CCOc1ccc2c(c1)c(=O)c(S(=O)(=O)c1ccc(C)cc1)cn2CC |  | 18.4 µM (active) |
| COc1cccc(NC(=O)N2CCCC2C(=O)NC2CCCCC2)c1 (stereo unspecified) | 6% |  |
| COC(=O)c1ccc(NC(=O)CSc2nnc(C3CC3)n2C)cc1 | 6.22% |  |
| COc1ccc(CCN2CNc3c(c(=O)n(C)c(=O)n3C)C2)cc1OC | -7.71% |  |
| Cc1ccc(F)cc1S(=O)(=O)Nc1cccc(C(=O)N2CCCC(C(N)=O)C2)c1 (stereo unspecified) | 13.4% |  |
| CNC[C@H](CC1CCCCC1)NC[C@H](NCCC1CCCC1)[C@H](C)O |  | 16.4 µM (active) |
| COc1cc(=O)n2c(c1C(=O)NC(C)c1ccco1)CCN(Cc1cc(C)cc(C)c1)CC2 (stereo unspecified) | -2.45% [at 9.04 µM] |  |
| CC(C)N(C(=O)[C@H]1C[C@H](CC(=O)NC(C)(C)C)C(=O)N2CCc3c([nH]c4ccc(Cl)cc34)[C@]12C)C(C)C |  | 7.31 µM (active) |
| C=CC[C@@H](CC(=O)N[C@H](CO)Cc1ccccc1)C(=O)N[C@@H](COC(=O)[C@@H](CC=C)Cc1ccc(F)cc1)Cc1c[nH]c2ccccc12 |  | 16.4 µM (active) |
| CC(C)CN(C(=O)CSc1nncn1C)C1CCS(=O)(=O)C1 (stereo unspecified) | 4.23% |  |
| COc1ccccc1C(=O)OCC(=O)Nc1cccc(S(=O)(=O)NC2=NCCCCC2)c1 | -3.79% |  |
| O=C(NC1CCCCC1)c1ccc2c(=O)n(CC3CCCO3)c(=O)[nH]c2c1 (stereo unspecified) | 2.52% |  |
| COC(=O)c1c(C)oc2ccc(N(C(=O)Oc3ccccc3)S(=O)(=O)c3ccccc3)cc12 |  | 20.6 µM (active) |
| CCOc1ccc(-n2c(O)c(/C=N/Nc3nnc(C)c(=O)[nH]3)c3ccccc3c2=O)cc1 |  | 0.651 µM (active) |
| COc1ccc(NC(=O)CCCC(=O)c2ccccc2)cc1 | 5.35% |  |
| COc1ccc(S(=O)(=O)N2CCOCC2)cc1NC(=O)CC1CC2CCC1C2 (stereo unspecified) | -25.8% |  |
| Cc1ccc(NC(=O)c2ccc(Cl)nc2)cc1S(=O)(=O)N1CCOCC1 |  | 10.3 µM (active) |
| COCCn1cnc2c1c(=O)n(CC(=O)NN)c(=O)n2Cc1ccccc1 | -19.6% |  |
| Nc1ncnc2c1cnn2C1CC(O)C(CO)O1 (stereo unspecified) | 14.9% |  |
| CN(Cc1ccccc1)C(=O)CCC1CCN(C(=O)c2ccco2)CC1 | 4.83% |  |
| COc1ccc(N2CCC(CNC(=S)Nc3c(C)cccc3C)C2)cc1 (stereo unspecified) |  | 23.1 µM (active) |
| COc1ccc(C)cc1NC(=O)CSc1nnc2ccc(-c3ccccn3)nn12 | -26.6% |  |
| CSc1nc2ccccc2cc1/C=C(\C#N)c1ccc(Cl)cc1Cl | -10.7% |  |

| SMILES | activity change, negative = growth inhibition | Potency |
| --- | --- | --- |
| O=C1CC2(CCCC2)C(=O)N1CN1CCN(S(=O)(=O)c2ccc(F)cc2F)CC1 | 2.4% |  |
| CCn1c(SCC(=O)NC2CCCC2)nnc1-c1ccoc1C | -9.67% |  |
| CNC[C@H]1OCc2cnnn2CCCC(=O)N([C@H](C)CO)C[C@@H]1C | 6.39% |  |
| O=c1cc(COc2cccc(C(F)(F)F)c2)nc2sc3c(n12)CCCC3 | -5.15% |  |
| O=C(O)C#Cc1cccc2ccccc12 | 10.9% |  |
| CCCS(=O)(=O)c1ncc(Cl)c(C(=O)Nc2scc(-c3ccccc3)c2C(=O)OCC)n1 |  | 2.31 µM (active) |
| Cc1ccccc1NC(=O)c1cc(S(=O)(=O)Nc2cccc(C(=O)O)c2)ccc1Cl | -2.45% |  |
| CC(C)CC(CCc1ccccc1)OS(N)(=O)=O (stereo unspecified) | -10.9% |  |
| COc1ccccc1Nc1nnc(SC(C)C(=O)NC2CC2)s1 (stereo unspecified) | -28.6% |  |
| Cc1ccc(CNS(=O)(=O)CCNC(=O)c2ccccc2)cc1 | 4.69% |  |
| CCC1([N+](=O)[O-])COC(c2ccc(C)cc2)OC1 (stereo unspecified) | -10.3% |  |
| COc1ccc(CCNC(=S)NC(=O)/C=C/c2ccc(C)cc2)cc1OC | -23.2% |  |
| COc1ccc(C2=NN(C(=O)CCC(=O)O)C(c3cccs3)C2)cc1OC (stereo unspecified) | 16% |  |
| COCCOC(=O)c1c(C)oc2cc(Br)c(OCC(N)=O)cc12 | -20.2% |  |
| CSc1ncnc2c1ncn2CCCNCc1cccs1 | 5.05% |  |
| Cc1ccc(CNS(=O)(=O)c2ccc(-c3cc(C(F)(F)F)on3)s2)cc1 | -20.9% |  |
| O=C(CN1C(=O)c2ccc([N+](=O)[O-])cc2C1=O)Nc1nnc(C2CC2)s1 | 17% |  |
| COc1cccc(C(=O)NC2(C(F)(F)F)C(=O)Nc3c2c(=O)[nH]c(=O)n3-c2ccc(C)cc2)c1 (stereo unspecified) |  | 25.9 µM (active) |
| COc1ccc(S(=O)(=O)N2CCN(CC(=O)N3CCOCC3)CC2)cc1OC | 0.861% |  |
| CCc1cccc(NC(=O)COC(=O)C2CCN(c3ccc(C(F)(F)F)cn3)CC2)c1 | 0.109% |  |
| COC(=O)c1cc(OCC(=O)NC2CCCc3ccccc32)cc(C(=O)OC)c1 (stereo unspecified) | 2.26% |  |
| Cc1nc(SCC(=O)Nc2cc(C)on2)c2c(C)c(C)sc2n1 | -1.85% |  |
| COC(=O)CNS(=O)(=O)c1ccc(Cc2ccc(S(=O)(=O)NCC(=O)OC)cc2)cc1 | -25.3% |  |
| COc1cc(NC(=O)COc2ccccc2Cl)ccc1NC(=O)C(C)C | -20% |  |
| COc1cccc(-c2cnc(C(O)c3ccccc3OC)[nH]2)c1 (stereo unspecified) | -15.6% |  |
